Results reported in PubChem BioAssay (NCI).
Compounds without any hit were thinned out: in the full panel of roughly 79,000, 15% have a hit. Active and inactive are the calls of the source. Rule as the data show it: active = growth inhibition above about 70%; inactive = the rest.

Key:
[1] = NCI Yeast Anticancer Drug Screen. Data for the mlh1 rad18 strain (AID 175); settings: S. cerevisiae mlh1 rad18 strain growth inhibition, active compounds read high
Method in brief: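 A repair-deficient yeast strain is exposed to test compound, and growth is scored relative to vehicle-treated controls.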

[2] = NCI Yeast Anticancer Drug Screen. Data for the rad18 strain (AID 177); settings: S. cerevisiae rad18 mutant growth inhibition, active compounds read high
Method in brief: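 DNA-repair-defective yeast; compound treatment; growth inhibition scored against vehicle.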

[3] = NCI Yeast Anticancer Drug Screen. Data for the rad52 strain (AID 147);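 also: 0% = growth of vehicle-treated control cultures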; settings: S. cerevisiae rad52 mutant growth inhibition, active compounds read high
Method in brief: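 Growth of repair-deficient yeast cells was compared between compound-treated and vehicle-treated cultures to give percent inhibition.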

[4] = NCI Yeast Anticancer Drug Screen. Data for the wt1 strain (AID 149);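 also: 0% = growth of vehicle-treated wt1 cultures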; settings: S. cerevisiae wt1 strain (SPY 50644) growth inhibition, active compounds read high
Method in brief: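 Each compound is tested on wt1 yeast and the loss of growth versus vehicle gives the inhibition value.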

[5] = NCI Yeast Anticancer Drug Screen. Data for the rad50EPP+ strain (AID 151);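 also: 0% = growth of vehicle-treated control cultures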; settings: S. cerevisiae rad50 mutant strain, active compounds read high
Method in brief: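 Measured: growth inhibition of rad50EPP+ yeast. Reference: vehicle-treated controls. Screen uses strains with defined genetic alterations in DNA damage repair or cell cycle control.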

[6] = NCI Yeast Anticancer Drug Screen. Data for the mgt1 strain (AID 153); settings: S. cerevisiae mgt1 mutant growth inhibition, active compounds read high
Method in brief: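 Compounds were applied to mgt1 mutant yeast, and growth was then compared against vehicle-treated control cultures to give percent inhibition.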

[7] = NCI Yeast Anticancer Drug Screen. Data for the mec2-1 strain (AID 157); settings: S. cerevisiae mec2-1 strain, active compounds read high
Method in brief: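 Compounds were applied to mec2-1 yeast cells. Their growth was then compared with that of vehicle-treated cultures to give growth inhibition.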

[8] = NCI Yeast Anticancer Drug Screen. Data for the rad14 strain (AID 159);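 also: 0% = growth of vehicle-treated control cultures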; settings: S. cerevisiae rad14 strain growth inhibition, active compounds read high
Method in brief: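 Inhibition of growth is reported for a repair-deficient yeast mutant following compound treatment, calculated relative to cultures that received vehicle.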

[9] = NCI Yeast Anticancer Drug Screen. Data for the sgs1 mgt1 strain (AID 161);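 also: 0% = growth of cultures given vehicle only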; settings: S. cerevisiae sgs1 mgt1 strain, active compounds read high
Method in brief: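 This yeast growth screen uses a strain with defined DNA-repair lesions; compound-treated growth is compared with vehicle-treated growth.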

[10] = NCI Yeast Anticancer Drug Screen. Data for the CLN2oe strain (AID 163);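 also: 0% = growth of vehicle-only control cultures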; settings: S. cerevisiae CLN2oe strain, active compounds read high
Method in brief: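 Cells of an engineered yeast line with disturbed cell-cycle regulation are treated with compound. Inhibition of growth is then calculated relative to the vehicle-treated reference.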

[11] = NCI Yeast Anticancer Drug Screen. Data for the cln2 rad14 strain (AID 165);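 also: 0% = growth equal to vehicle treated cultures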; settings: S. cerevisiae cln2 rad14 strain, active compounds read high
Method in brief: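 Strain: cln2 rad14 yeast, altered in cell cycle control and DNA damage repair. Read-out: growth inhibition vs vehicle.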

[12] = NCI Yeast Anticancer Drug Screen. Data for the bub3 strain (AID 167); settings: S. cerevisiae bub3 mutant strain, active compounds read high
Method in brief: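 Mutant yeast screening strain plus compound; vehicle-treated cultures serve as the 0% inhibition reference.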

[13] = NCI Yeast Anticancer Drug Screen. Data for the wt2 strain (AID 169); settings: S. cerevisiae wt2 strain growth inhibition, active compounds read high
Method in brief: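 Growth of compound-treated yeast is measured and expressed as inhibition relative to vehicle-only controls.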

[14] = NCI Yeast Anticancer Drug Screen. Data for the mlh1 strain (AID 171);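 also: 0% = growth of vehicle-treated control cultures of the same strain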; settings: S. cerevisiae mlh1 strain growth inhibition, active compounds read high
Method in brief: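 Test agents were incubated with yeast bearing a defined DNA damage repair or cell cycle control alteration; values are growth inhibition normalised to vehicle-treated cultures.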

[15] = NCI Yeast Anticancer Drug Screen. Data for the sgs1 strain (AID 173);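 also: 0% = growth of vehicle-only control cultures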; settings: S. cerevisiae sgs1 mutant, active compounds read high
Method in brief: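 Strain with an altered DNA repair or cell cycle pathway exposed to compound. Growth then measured. Value = inhibition versus vehicle control.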

[16] = NCI Yeast Anticancer Drug Screen. Data for the rad50 strain (AID 155);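 also: 0% = growth of vehicle-only cultures of the same strain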; settings: S. cerevisiae rad50 strain growth inhibition, active compounds read high
Method in brief: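 Vehicle-treated cultures provide the reference for the growth inhibition reported for compound-exposed, repair-deficient yeast.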

[17] = at 5.0 µM (retest, dose inferred, filed as 0.5)
[18] = at 50.0 µM (retest, dose inferred, filed as 5.0)

Measured: growth inhibition

O=Cc1ccc2c(c1)C(=O)c1ccccc1C2=O
inactive: [1]; [17] 10% | [1]; [18] 61% | [1]; at 50.0 µM 67.8% | [2]; at 1.2 µM -1% | [2]; at 3.7 µM 0% | [2]; at 11.0 µM 14% | [2]; at 33.0 µM 61%
active: [2]; at 100.0 µM 81%

O=C1C=C(Cl)C(=O)N1c1cccc(Cl)c1
active: [3]; at 3.7 µM 89% | [3]; at 11.0 µM 99% | [3]; at 33.0 µM 99% | [3]; at 100.0 µM 99% | [4]; at 3.7 µM 97% | [4]; at 11.0 µM 100% | [4]; at 33.0 µM 99% | [4]; at 100.0 µM 100% | [5]; at 3.7 µM 96% | [5]; at 11.0 µM 99% | [5]; at 33.0 µM 99% | [5]; at 100.0 µM 99% | [6]; at 11.0 µM 99% | [6]; at 33.0 µM 99% | [6]; at 100.0 µM 100% | [7]; at 11.0 µM 99% | [7]; at 33.0 µM 100% | [7]; [18] 99% | [7]; at 50.0 µM 99.6% | [7]; at 100.0 µM 99% | [8]; at 3.7 µM 97% | [8]; at 11.0 µM 100% | [8]; at 33.0 µM 100% | [8]; at 100.0 µM 100% | [9]; [18] 99% | [9]; at 50.0 µM 99.5% | [10]; at 11.0 µM 99% | [10]; at 33.0 µM 99% | [10]; at 100.0 µM 99% | [11]; [18] 98% | [11]; at 50.0 µM 99.4% | [12]; at 3.7 µM 93% | [12]; at 11.0 µM 99% | [12]; at 33.0 µM 99% | [12]; [18] 98% | [12]; at 50.0 µM 99.5% | [12]; at 100.0 µM 100% | [13]; at 3.7 µM 99% | [13]; at 11.0 µM 100% | [13]; at 33.0 µM 100% | [13]; at 100.0 µM 100% | [14]; at 11.0 µM 99% | [14]; at 33.0 µM 100% | [14]; at 100.0 µM 100% | [15]; at 3.7 µM 95% | [15]; at 11.0 µM 99% | [15]; at 33.0 µM 100% | [15]; at 100.0 µM 99% | [2]; at 11.0 µM 99% | [2]; at 33.0 µM 99% | [2]; at 100.0 µM 99%
inactive: [3]; at 1.2 µM 6% | [4]; at 1.2 µM 12% | [5]; at 1.2 µM 41% | [6]; at 1.2 µM -3% | [6]; at 3.7 µM 67% | [7]; at 1.2 µM -6% | [7]; at 3.7 µM 63% | [7]; [17] 8% | [8]; at 1.2 µM 34% | [9]; [17] 11% | [10]; at 1.2 µM -13% | [10]; at 3.7 µM 33% | [11]; [17] 3% | [12]; at 1.2 µM 55% | [12]; [17] 65% | [13]; at 1.2 µM 30% | [14]; at 1.2 µM -11% | [14]; at 3.7 µM 58% | [15]; at 1.2 µM 21% | [2]; at 1.2 µM -1% | [2]; at 3.7 µM 36%

Cc1cc(O)c(C(C)C)cc1C1(c2cc(C(C)C)c(O)cc2C)OC(=O)c2ccccc21
active: [16]; [18] 98% | [16]; at 50.0 µM 94.1% | [7]; [18] 98% | [7]; at 50.0 µM 91.7% | [11]; [18] 97% | [11]; at 50.0 µM 97% | [12]; [18] 98% | [12]; at 50.0 µM 91.1% | [1]; [18] 98% | [1]; at 50.0 µM 91.6%
inactive: [3]; at 1.2 µM -4% | [3]; at 3.7 µM -3% | [3]; at 11.0 µM -5% | [3]; at 33.0 µM -3% | [3]; at 100.0 µM 34% | [4]; at 1.2 µM 2% | [4]; at 3.7 µM 2% | [4]; at 11.0 µM 5% | [4]; at 33.0 µM 1% | [4]; at 100.0 µM 20% | [5]; at 1.2 µM 0% | [5]; at 3.7 µM -1% | [5]; at 11.0 µM 0% | [5]; at 33.0 µM 0% | [5]; at 100.0 µM 0% | [6]; at 1.2 µM -1% | [6]; at 3.7 µM -1% | [6]; at 11.0 µM -2% | [6]; at 33.0 µM -3% | [6]; at 100.0 µM 18% | [16]; at 1.2 µM 3% | [16]; at 3.7 µM 0% | [16]; [17] 17% | [16]; at 11.0 µM 10% | [16]; at 33.0 µM 1% | [16]; at 100.0 µM 36% | [7]; at 1.2 µM 2% | [7]; at 3.7 µM 2% | [7]; [17] 0% | [7]; at 11.0 µM 1% | [7]; at 33.0 µM 4% | [7]; at 100.0 µM 29% | [8]; at 1.2 µM -1% | [8]; at 3.7 µM 1% | [8]; at 11.0 µM -1% | [8]; at 33.0 µM -4% | [8]; at 100.0 µM 33% | [10]; at 1.2 µM -3% | [10]; at 3.7 µM -2% | [10]; at 11.0 µM -6% | [10]; at 33.0 µM -5% | [10]; at 100.0 µM 12% | [11]; [17] 51% | [12]; at 1.2 µM -2% | [12]; at 3.7 µM 1% | [12]; [17] -12% | [12]; at 11.0 µM -34% | [12]; at 33.0 µM 16% | [12]; at 100.0 µM 24% | [13]; at 1.2 µM -2% | [13]; at 3.7 µM -4% | [13]; at 11.0 µM -3% | [13]; at 33.0 µM -3% | [13]; at 100.0 µM 31% | [15]; at 1.2 µM 2% | [15]; at 3.7 µM 4% | [15]; at 11.0 µM 5% | [15]; at 33.0 µM 2% | [15]; at 100.0 µM 48% | [1]; [17] 9% | [2]; at 1.2 µM 10% | [2]; at 3.7 µM 4% | [2]; at 11.0 µM -2% | [2]; at 33.0 µM 3% | [2]; at 100.0 µM 32%
